High-throughput results as filed in PubChem BioAssay.
sEH act = activators of human soluble epoxide hydrolase | purified human sEH enzymatic activity, activator screen | activation, % at 2 µM | 0.04% of 91,000 active | AID 717; in the data active means activation above about 37%
CYP2C19 activ = increases human CYP2C19 enzyme activity; P33261; activation factor at 5 µM; 96,000 tested, under 10 active; recombinant CYP2C19, luciferin-H EGE luminescence; active compounds read high; 0 = fully inhibited enzyme, 1 = untreated enzyme;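 active means activation factor of at least 2 at 5 µM in the primary screen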;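 further: 0 = wells with 2.5 mM tranylcypromine and 1 = vehicle-only wells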
CYP2C9 act = increases human cytochrome P450 2C9 activity. 1.4% of 96,000 active. recombinant CYP2C9, luciferin-H conversion, luminescence; active compounds read high; factor 1 = untreated enzyme, 0 = blocked. activation factor at 5 µM;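 active means activation factor of 2 or more for CYP2C9 at a 5 µM dose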;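 further: 0 = sulfaphenazole-blocked wells and 1 = vehicle-only wells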
Target sequence (P11712 whole entry, looked up): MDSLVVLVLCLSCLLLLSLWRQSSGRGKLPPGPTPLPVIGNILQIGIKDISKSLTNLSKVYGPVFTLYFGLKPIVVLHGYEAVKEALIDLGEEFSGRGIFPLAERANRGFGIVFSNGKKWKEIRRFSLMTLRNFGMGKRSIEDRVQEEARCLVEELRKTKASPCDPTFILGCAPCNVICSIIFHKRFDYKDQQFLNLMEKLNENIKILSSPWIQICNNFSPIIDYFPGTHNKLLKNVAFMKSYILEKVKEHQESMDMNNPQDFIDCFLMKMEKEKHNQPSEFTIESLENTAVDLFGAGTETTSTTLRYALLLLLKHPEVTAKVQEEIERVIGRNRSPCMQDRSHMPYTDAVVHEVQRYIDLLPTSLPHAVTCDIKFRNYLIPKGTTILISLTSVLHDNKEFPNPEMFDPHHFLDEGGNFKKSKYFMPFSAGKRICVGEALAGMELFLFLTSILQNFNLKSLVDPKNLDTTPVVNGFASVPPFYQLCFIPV
CYP2C9 inh = human CYP2C9 inhibition; AID 777; inhibition, % at 5 µM; CYP2C9 Supersomes, luciferin-H conversion, luminescence; P11712; 20% of 96,000 active;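 active means blocking of liver enzyme CYP2C9 beyond about 50% at 5 µM, limit read from the data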
CYP2C19 inhib = inhibitors of human CYP2C19 | CYP2C19 Supersomes, luciferin-H EGE luminescence, 30 min | 21% of 96,000 active | inhibition, % at 5 µM | P33261;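 active means CYP2C19 inhibition above a set limit at 5 µM in the primary screen, cut at about 50% in these data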;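 further: plate controls were negative control wells for no effect and 2.5 mM tranylcypromine positive control for full effect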
sEH inh = soluble epoxide hydrolase (human) inhibition; P34913; recombinant human sEH enzymatic activity assay; inhibition, % at 2 µM; 0.34% of 91,000 active; in the data active means inhibition above about 80%
* hit, by the source's call; / = no result given. Most compounds without a hit are left out; they make up all but 27% or so of the library.

SMILES	sEH act	CYP2C19 activ	CYP2C9 act	CYP2C9 inh	CYP2C19 inhib	sEH inh
COc1ccc(Cl)cc1NC(=O)CN(C)C(C)C(=O)NCC1CCCCC1 (stereo unspecified)	-36	0	2.6*	-160	99*	38
CCOC(=O)C1=C(N)Oc2cc(C)oc(=O)c2C1c1cccnc1 (stereo unspecified)	0	0.4	0.4	63*	60*	-2
COc1ccc(C2=NCC(CSc3nnc(-c4ccc5c(c4)OCO5)o3)S2)cc1 (stereo unspecified)	-4	0.5	0.6	38	46	4
Cc1cc(S(=O)(=O)NC2CCCCC2)ccc1OCC(=O)NCc1ccccn1	-9	0.8	0.5	54*	18	13
Cn1ncc(Cl)c1C(=O)N1CCCc2ccccc21	-2	0.5	0.4	63*	54*	1
Cn1nc(C(=O)NCc2ccccc2)c2ccccc2c1=O	2	0.4	0.8	24	58*	-3
Cc1ccc(NC(=O)NC(=O)N(c2ccccc2)S(C)(=O)=O)cc1	-6	0.9	1	-4	10	7
Cc1cccc(N2CCN(C(=O)c3ccc(NS(=O)(=O)c4c(C)noc4C)cc3)CC2)c1C	-8	0.9	0	96*	7	8
O=C(CSc1nnc(-c2cccs2)n1Cc1ccccc1)NCc1ccc2c(c1)OCO2	3	0.5	0.2	79*	53*	-1
Cc1[nH]c(=O)cc2ccccc12	4	1	1.1	-12	5	-1
Cc1ccc(SCCCCN2C(=O)NC(C)(C)C2=O)cc1	7	0.1	0.2	77*	88*	-2
OCCN(CCO)c1ncnc2c1sc1nc(N3CCOCC3)c3c(c12)CCCC3	15	0.2	0.1	89*	81*	-15
CCCC1(c2ccccc2)NC(=O)N(CCN2C(=O)c3ccccc3C2=O)C1=O (stereo unspecified)	4	0.1	0.6	38	89*	-3
COc1ccc(C2C(C(=O)NCC3CCCO3)c3cc(OC)c(OC)cc3C(=O)N2C)cc1OC (stereo unspecified)	/	0.6	0.9	12	42	/
CCOC(=O)C1C(=O)CC(C)(O)C(C(=O)OCC)C1c1ccc(OCC)cc1 (stereo unspecified)	1	1	0.9	7	1	0
O=C1NC(Cc2c[nH]c3ccccc23)C(=O)N1CCOc1ccccc1 (stereo unspecified)	-7	0.2	0.4	57*	82*	6
CCC(=O)OC1=C2C(=Nc3c(c(=O)n(C)c(=O)n3C)C2c2ccccc2)c2ccccc21 (stereo unspecified)	10	/	/	/	/	-11
Cc1cccc(C(C)C)c1-n1nnnc1-c1ccccc1	-12	0.3	0.2	82*	70*	10
O=C1C2C(c3ccccc3)C=CC(c3ccccc3)C2C(=O)N1c1ccncc1 (stereo unspecified)	-7	0	0.2	82*	97*	8
CCc1ccc(CC)c(S(=O)(=O)Nc2ccc(O)c(C(=O)O)c2)c1	-2	0.9	0.2	77*	6	7
O=C(/C=C/Nc1ccccc1)c1ccccc1	5	0.5	0.7	34	55*	-2
C=CCn1c(CCNC(=O)C(C)(C)C)nc2ccccc21	/	0.6	0.9	8	40	/
CC(NC(=O)COC(=O)c1ccco1)c1ccccc1 (stereo unspecified)	-8	0.7	1	-4	26	9
CCOc1ccc(N/C=C/C(=O)c2ccc3ccccc3c2)c([N+](=O)[O-])c1	11	1	2.1*	-108	4	-14
Cc1ccc(S(=O)(=O)Nc2ccc(NC(=O)CN3CCCCC3)c(Cl)c2)cc1	-8	0.3	0	100*	71*	8
SMILES	sEH act	CYP2C19 activ	CYP2C9 act	CYP2C9 inh	CYP2C19 inhib	sEH inh
CCN(CC)C(=O)CSc1nc2cc3c(cc2c(=O)n1Cc1ccc2c(c1)OCO2)OCO3	/	1.2	1.1	-6	-17	/
O=C(CCCn1c(SCC(=O)NCC2CCCO2)nc2ccccc2c1=O)NCc1ccccc1 (stereo unspecified)	-25	0.7	0.4	56*	29	22
COc1ccc(OC)c(S(=O)(=O)N2CCC(C(=O)Nc3cccc(C(F)(F)F)c3)CC2)c1	-40	0.5	1.2	-21	48	40
CCCc1nc(N2CCOCC2)c2sc(=S)n(-c3ccccc3)c2n1	-2	0.9	0.7	27	7	4
COc1ccccc1-n1cnnc1SCC(=O)c1cc(C)n(Cc2cccs2)c1C	/	0	0.1	89*	98*	/
COc1ccc(S(=O)(=O)NCc2ccccn2)cc1	-12	0.7	0.9	12	32	11
COc1ccc(OCCSc2ncccn2)cc1	19	0.1	0.6	37	87*	-13
NC(=O)c1oc2ccccc2c1NC(=O)c1ccccc1	-3	0.8	3.8*	-280	22	5
CCCNS(=O)(=O)c1cccn1-c1ncc(C(F)(F)F)cc1Cl	-1	0.5	0.3	66*	51*	0
N=c1ncn(CC(O)CO)c2nc(N3CCOCC3)[nH]c12 (stereo unspecified)	-2	1.1	1.1	-12	-9	0
Clc1ccc(Cn2ncc3c(NCCN4CCOCC4)ncnc32)cc1	0	0.7	0.7	25	28	3
CC(C)(C)NC(=O)CN(C(=O)CS(=O)CC(=O)Nc1ccc(F)cc1)c1ccc(F)c(Cl)c1 (stereo unspecified)	10	0.6	0.1	89*	36	-10
CCOC(=O)C1CCN(C(c2cccs2)c2sc3nc(C)nn3c2O)CC1 (stereo unspecified)	/	0.3	1	-3	65*	/
COc1ccc(N(CC(=O)N/N=C/c2ccco2)S(=O)(=O)c2ccccc2)cc1	15	0.4	0.8	20	60*	-18
CCn1c(=O)cc(O)c2c(=O)n(C)c(=O)n(C)c21	10	1	0.6	43	2	-10
COCCN(CCOC)c1ncc(Cl)c(C(=O)c2c(C)cc3ccccn23)n1	-2	0.1	1.6	-59	90*	2
CC1CC(C)CN(C(=O)CN2CCN(Cc3ccc(Cl)cc3)C2=O)C1 (stereo unspecified)	20	0.6	1	0	37	-23
O=C(CCn1c(=O)[nH]c2ccsc2c1=O)N1CCN(c2cccc(Cl)c2)CC1	/	0.6	0.3	71*	38	/
Cc1ccc(Nc2nc(Nc3ccc(C)cc3)nc(SC3=NCCS3)n2)cc1	4	0.5	0.1	86*	50	-3
O=C(O)CCC(=O)Nc1ccccc1C(=O)NCc1ccco1	4	/	/	/	/	0
CCOC(=O)Cn1ncc(-c2ccccc2)c1N	-4	/	/	/	/	-1
CC(NC(=O)COc1ccccc1)C(c1ccccc1)N1CCN(C)CC1 (stereo unspecified)	/	0.5	0.9	14	46	/
O=[N+]([O-])CC(=Nc1ccc(Cl)cc1)N/N=C\c1oc(O)c2ccccc12	-1	1	0.7	28	-2	-2
CC(C)=C1C2CC2C2C(C(=O)O)C12 (stereo unspecified)	-5	1	0.9	7	0	4
CCCC(=O)NCCSC	/	1	1.1	-5	-5	/
